Over roughly 68,000 sequences, “fluorescence intensity (a.u.)” has its median near 9,100; the highest 2% begin near 16,000. This excerpt belongs to a sample that is enriched for the highest values.

The assay deals with OsWRKY34 (Oryza sativa, UniProt Q0JBA9 1-250). The assay is described as follows: protein-binding microarray (RPBM); PBS, 2% BSA, 51.3 ng/ul salmon testes DNA, 50 uM zinc acetate, 200 nM TF, 25 C, 1 h; high values mean tight binding. Particulars: protein: recombinant; tags: N-terminal polyhistidine and DsRed monomer fusion (pET32a); label: CyDye5-dUTP incorporated in the synthesized complementary strand; 3' TTTTT single-stranded linker to array surface; dsDNA, one strand shown. In short, it runs like this: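 Binding signal is defined as the fluorescence intensity of each feature in arbitrary units, read on an Axon 4000B scanner. Transcription factors with N-terminal polyhistidine and DsRed fusions came from E. coli BL21-CodonPlus and were purified on Ni–NTA. They were incubated at 200 nM for 1 h at 25 °C on a custom Agilent array that had been made double-stranded with Cy5-dUTP, with 50 µM zinc acetate present, and the array was washed.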
OsWRKY34, sequence (Q0JBA9 entry or part of it): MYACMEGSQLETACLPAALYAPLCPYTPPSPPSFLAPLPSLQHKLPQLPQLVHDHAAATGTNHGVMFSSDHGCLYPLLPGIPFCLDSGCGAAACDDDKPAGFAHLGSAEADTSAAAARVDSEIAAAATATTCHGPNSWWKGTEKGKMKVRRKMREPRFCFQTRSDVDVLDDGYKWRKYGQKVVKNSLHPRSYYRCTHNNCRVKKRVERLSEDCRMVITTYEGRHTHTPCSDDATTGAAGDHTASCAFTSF
“ACCCACCACAACCAGTGATCAGACACCACCTACCGCGCGCCGGAGTCACCTAGTGCAG”: the binding signal was 8330 fluorescence intensity (a.u.).

In the case of “GCTCCATCTCTCGTCTCGCGCTTCACTCCACATCTGTTTCCGGAGTCACCTAGTGCAG”, the binding signal was 18300 fluorescence intensity (a.u.).

Consider “GTAATTCTGTTGTCATACGGTTTATTGTGTGGTTGCTGAACGGAGTCACCTAGTGCAG”, for which the binding signal is 9010 fluorescence intensity (a.u.).

Turning to “TTCCTCCATCCATTTTGTCAACTCCTCTCCGCTTTTCATCCGGAGTCACCTAGTGCAG”, the binding signal is 9640 fluorescence intensity (a.u.).

“AGAGGGAGTATTATGTTTATGCTTTTAATTTTTCACTTTGCGGAGTCACCTAGTGCAG”: the binding signal is 9150 fluorescence intensity (a.u.).

For the sequence “CTCTCCTCTCTTCTCGAGCGCGGCGGCGGTGGTGGGGAGGCGGAGTCACCTAGTGCAG”, the binding signal was 14300 fluorescence intensity (a.u.).

As to “TCTTGATTGGTTGTTTTGGTTTGTTTCTTATTTATGTTTGCGGAGTCACCTAGTGCAG”, the binding signal was 8920 fluorescence intensity (a.u.).

“GGTCTTGCTAGTTGGCCATGTGAGAGTGAGACCGGGTCTCCGGAGTCACCTAGTGCAG”: the binding signal is 50700 fluorescence intensity (a.u.).

Regarding “GAGACACCGACGCGTCACACCACCACGTCCGTTTCCGTACCGGAGTCACCTAGTGCAG”, the binding signal is 8300 fluorescence intensity (a.u.).

For “GGGGATCGGAGGGTGGGGATACGCATGGTGGATGGTAGTGCGGAGTCACCTAGTGCAG”, the binding signal is 12600 fluorescence intensity (a.u.).

Turning to “CGCACCACCACCACCATTTCCACGCCCCTCTCTCCATTCCCGGAGTCACCTAGTGCAG”, the binding signal was 8680 fluorescence intensity (a.u.).

For the sequence “CCTCGCTCCGTCGCTCACAACCCGTCTCCTGCTCGATCCGCGGAGTCACCTAGTGCAG”, the binding signal was 9140 fluorescence intensity (a.u.).

With “ATCACGTCGCCTCGTTTCTTGCCTCGCCGCTCGTTGCTCGCGGAGTCACCTAGTGCAG”, the binding signal is 12200 fluorescence intensity (a.u.).

For “CGCTCATCTATTTCTTTGTAGTACAACGCAGGCGCTCACACGGAGTCACCTAGTGCAG”, the binding signal was 8090 fluorescence intensity (a.u.).

“TTCTATGTTGTGGTTCTGTGTTTTACACTTCAGTTTTGTTCGGAGTCACCTAGTGCAG”: the binding signal was 8030 fluorescence intensity (a.u.).

On to “TGGTTTGGTTACTGGTTTAGTGCTTGAATTAATGTGGCACCGGAGTCACCTAGTGCAG”, for which the binding signal was 18400 fluorescence intensity (a.u.).

In the case of “GGAGGGGTTGGAAAAATTCGGTGTTCGTGGCCGCCTTCACCGGAGTCACCTAGTGCAG”, the binding signal is 13400 fluorescence intensity (a.u.).

For the sequence “GCAACCAACATCCCGGCGGCGAGCTCGTACGTACCAAATCCGGAGTCACCTAGTGCAG”, the binding signal was 10800 fluorescence intensity (a.u.).

Consider “GTGCCACTCTGTCTCTTCCGTCCATAGCGCCGTCGTCTTCCGGAGTCACCTAGTGCAG”, for which the binding signal is 17300 fluorescence intensity (a.u.).

Turning to “CAGACACATACCTTTCATGCTTCAACTTTTGTATGTTTGTCGGAGTCACCTAGTGCAG”, the binding signal is 8170 fluorescence intensity (a.u.).

On to “CCATTGTTAGGGTTAAGTCTTATTTCACCACATCGTTTTTCGGAGTCACCTAGTGCAG”, for which the binding signal was 8740 fluorescence intensity (a.u.).

“GGACCGTTCACTAACCCCGTAACCGTGTCGCGCGCGCAACCGGAGTCACCTAGTGCAG”: the binding signal was 9590 fluorescence intensity (a.u.).

On to “TTCCTTTTTCTATTTTTGGAATTTATTTTAATTTTTATTTCGGAGTCACCTAGTGCAG”, for which the binding signal is 8910 fluorescence intensity (a.u.).

As for “CCCCGCTCGCGGCCCGGTCGCGCCAAACATCGTCCGACTCCGGAGTCACCTAGTGCAG”, the binding signal was 9010 fluorescence intensity (a.u.).

As to “TCCACAACTGATTTTATTCCGACTTGTTTTTTTTTCTTTTCGGAGTCACCTAGTGCAG”, the binding signal is 10800 fluorescence intensity (a.u.).

Take “TTACTACTTCACCGTCTCTTTTTCTTCCTCAGCGCACAAACGGAGTCACCTAGTGCAG”: the binding signal was 9610 fluorescence intensity (a.u.).

Consider “AGACGGAGGAGGACAAGGACATAGGGGAGGAGGGGCGAGGCGGAGTCACCTAGTGCAG”, for which the binding signal is 9530 fluorescence intensity (a.u.).

Take “ATTTCTTTTTGTTGTGTTATCGTGTTGTTTCGTCACTAGTCGGAGTCACCTAGTGCAG”: the binding signal is 19600 fluorescence intensity (a.u.).

Take “ATGTTGTCGTGTATCATTTGTTTTTCTTATGTTATTTTCTCGGAGTCACCTAGTGCAG”: the binding signal was 10700 fluorescence intensity (a.u.).

Regarding “GTGGATTTTTTTTTTCTTTTCTTTTTTCGTTGTTATTTGTCGGAGTCACCTAGTGCAG”, the binding signal was 10600 fluorescence intensity (a.u.).

Turning to “TTTTTCGTTTCCTTTCCGTGTTCTTTTTTTTTTCTTCCATCGGAGTCACCTAGTGCAG”, the binding signal was 10100 fluorescence intensity (a.u.).

Turning to “GCCGTTTCTTCTTTCTTTTTTTTTTCCGTGTGTGTCGTTTCGGAGTCACCTAGTGCAG”, the binding signal is 16600 fluorescence intensity (a.u.).

For “TTTTTCCGTGTGTGTCGTTTCGTTCTTGTTTGTTCGGGTCCGGAGTCACCTAGTGCAG”, the binding signal was 12400 fluorescence intensity (a.u.).

For “ACACCTTCAATCGCTCTCTCATGAATTAACCGAACAAGACCGGAGTCACCTAGTGCAG”, the binding signal was 9340 fluorescence intensity (a.u.).

Take “GTAGTAGGTAGCAGCAGTCTCAAACATGTCTTCTGAGTAGCGGAGTCACCTAGTGCAG”: the binding signal was 9420 fluorescence intensity (a.u.).

For “CGTGTTCTTGCCTGCGTATATACGGTGTACGTACACACGTCGGAGTCACCTAGTGCAG”, the binding signal is 8870 fluorescence intensity (a.u.).

For “CTTTGCTTGGTTGCTTGTGTTGTGTGCTGTGCTGTGCAGTCGGAGTCACCTAGTGCAG”, the binding signal is 8220 fluorescence intensity (a.u.).

As to “GCTAGCTGCTGTCTTGTGTTGTGTTGTGTTGTGTGGCATGCGGAGTCACCTAGTGCAG”, the binding signal is 8220 fluorescence intensity (a.u.).

For the sequence “GTGTGTTGGAGCTGCCGGTGTGTGGGTGGGGTTATTTTTTCGGAGTCACCTAGTGCAG”, the binding signal is 25100 fluorescence intensity (a.u.).

As for “AAGGGCAGAGGAGAGGAGTTGCAGTGTGGTGTGTGGCATGCGGAGTCACCTAGTGCAG”, the binding signal is 8870 fluorescence intensity (a.u.).

Turning to “GGGGCTGCTTGGGCTTGTGTTGTTTTTTTGGCAGATGCATCGGAGTCACCTAGTGCAG”, the binding signal was 19100 fluorescence intensity (a.u.).

For the sequence “AGATTTTGGGTGTGTTTGGTTGCTTGCATTGTTTTAGTCTCGGAGTCACCTAGTGCAG”, the binding signal was 9320 fluorescence intensity (a.u.).

With “TGGGTTGGGATTTGTGCTTGTTTTTTTTTTTTGTGCGTGTCGGAGTCACCTAGTGCAG”, the binding signal is 16600 fluorescence intensity (a.u.).

“AGAGCTTGTGTGGTGGTGGGGCATCAGTGTGTCAGTTGTGCGGAGTCACCTAGTGCAG”: the binding signal is 17100 fluorescence intensity (a.u.).

For “TTTTTTTTTTTTGTTGGGCTTGTGACTTGTGGGGTGTGCACGGAGTCACCTAGTGCAG”, the binding signal was 11600 fluorescence intensity (a.u.).

For the sequence “TCTTGGCGCTGTCGGTGTGTGGGTGGCGTTATATTTTTTTCGGAGTCACCTAGTGCAG”, the binding signal is 9900 fluorescence intensity (a.u.).

As for “AATTTTTTTTGGGGTTGCTGCTGTTTTTTTTGTGGAGGTTCGGAGTCACCTAGTGCAG”, the binding signal is 9450 fluorescence intensity (a.u.).

For the sequence “TATACTTGTTGGCTGCTGCTTTGTGTGTGGTGTGTTGTTTCGGAGTCACCTAGTGCAG”, the binding signal is 10400 fluorescence intensity (a.u.).

The values are drawn from publication PMC7819943, “Rice protein-binding microarrays: a tool to detect cis-acting elements near promoter regions in rice”.
